# Test results taken from the supplement of paper PMC4466140.
# B1: unnamed (peptide)
# chain: NPTKSPPPPPSPSTM
# Columns and labels:
# Assay in all cases: SPOT peptide array binding signal intensity (averaged, normalized) (arbitrary units (background-subtracted, floor 0; scale differs between SH3 domains)); higher = stronger binding of the SH3 domain to the peptide
# [1] = molecular target: AgAbp1
# Outline: (§1)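 Four yeast species supplied the SH3 domains, which were expressed as GST fusions in E. coli BL21(DE3) and purified on glutathione Sepharose. Incubation with cellulose membranes carrying synthetic 15-mer peptides, cysteines exchanged for serines, ran overnight at 4°C at 10 μg/ml in TBS-based blocking buffer. Binding signal is reported as normalized, background-subtracted spot intensity averaged over replicates, in arbitrary units not shared between domains.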
# [2] = molecular target: AgBbc1
# Outline: as §1
# [3] = molecular target: AgBem1-D1
# Outline: as §1
# [4] = molecular target: AgBzz1-D1
# Outline: as §1
# [5] = molecular target: AgBzz1-D2
# Outline: as §1
# [6] = molecular target: AgCyk3
# Outline: as §1
# [7] = molecular target: AgFus1
# Outline: as §1
# [8] = molecular target: AgHof1
# Outline: as §1
# [9] = molecular target: AgHse1
# Outline: as §1
# [10] = molecular target: AgLsb1
# Outline: as §1
# [11] = molecular target: AgLsb4
# Outline: as §1
# [12] = molecular target: AgMyo5
# Outline: as §1
# [13] = molecular target: AgNbp2
# Outline: as §1
# [14] = molecular target: AgRvs167
# Outline: as §1
# [15] = molecular target: AgSho1
# Outline: as §1
# [16] = molecular target: AgSla1-D1-D2
# Outline: as §1
# [17] = molecular target: AgSla1-D3
# Outline: as §1
# [18] = molecular target: CaAbp1-D1
# Outline: as §1
# [19] = molecular target: CaAbp1-D2
# Outline: as §1
# [20] = molecular target: CaBbc1
# Outline: as §1
# [21] = molecular target: CaBem1-D1
# Outline: as §1
# [22] = molecular target: CaBzz1-D1
# Outline: as §1
# [23] = molecular target: CaBzz1-D2
# Outline: as §1
# [24] = molecular target: CaCyk3
# Outline: as §1
# [25] = molecular target: CaFus1
# Outline: as §1
# [26] = molecular target: CaHof1
# Outline: as §1
# [27] = molecular target: CaHse1
# Outline: as §1
# [28] = molecular target: CaLsb1
# Outline: as §1
# [29] = molecular target: CaLsb4
# Outline: as §1
# [30] = molecular target: CaMyo5
# Outline: as §1
# [31] = molecular target: CaNbp2
# Outline: as §1
# [32] = molecular target: CaRvs167
# Outline: as §1
# [33] = molecular target: CaRvs167-3
# Outline: as §1
# [34] = molecular target: CaSho1
# Outline: as §1
# [35] = molecular target: CaSla1-D1-D2
# Outline: as §1
# [36] = molecular target: CaSla1-D3
# Outline: as §1
# [37] = molecular target: ScAbp1
# Outline: as §1
# [38] = molecular target: ScBbc1
# Outline: as §1
# [39] = molecular target: ScBem1-D1
# Outline: as §1
# [40] = molecular target: ScBzz1-D1
# Outline: as §1
# [41] = molecular target: ScBzz1-D2
# Outline: as §1
# [42] = molecular target: ScCyk3
# Outline: as §1
# [43] = molecular target: ScFus1
# Outline: as §1
# [44] = molecular target: ScHof1
# Outline: as §1
# [45] = molecular target: ScHse1
# Outline: as §1
# [46] = molecular target: ScLsb1
# Outline: as §1
# [47] = molecular target: ScLsb2
# Outline: as §1
# [48] = molecular target: ScLsb3
# Outline: as §1
# [49] = molecular target: ScLsb4
# Outline: as §1
# [50] = molecular target: ScMyo3
# Outline: as §1
# [51] = molecular target: ScMyo5
# Outline: as §1
# [52] = molecular target: ScNbp2
# Outline: as §1
# [53] = molecular target: ScPex13
# Outline: as §1
# [54] = molecular target: ScRvs167
# Outline: as §1
# [55] = molecular target: ScSho1
# Outline: as §1
# [56] = molecular target: ScSla1-D1-D2
# Outline: as §1
# [57] = molecular target: ScSla1-D3
# Outline: as §1
# [58] = molecular target: SpAbp1-D1
# Outline: as §1
# [59] = molecular target: SpBbc1
# Outline: as §1
# [60] = molecular target: SpBzz1-D1
# Outline: as §1
# [61] = molecular target: SpBzz1-D2
# Outline: as §1
# [62] = molecular target: SpCyk3
# Outline: as §1
# [63] = molecular target: SpHof1
# Outline: as §1
# [64] = molecular target: SpHof1-2
# Outline: as §1
# [65] = molecular target: SpHof1-3
# Outline: as §1
# [66] = molecular target: SpHse1
# Outline: as §1
# [67] = molecular target: SpLsb1
# Outline: as §1
# [68] = molecular target: SpLsb4
# Outline: as §1
# [69] = molecular target: SpMyo1
# Outline: as §1
# [70] = molecular target: SpNbp2
# Outline: as §1
# [71] = molecular target: SpPex13
# Outline: as §1
# [72] = molecular target: SpRvs167
# Outline: as §1
# [73] = molecular target: SpSla1-D1-D2
# Outline: as §1
# [74] = molecular target: SpSla1-D3
# Outline: as §1
binder,measurement,setting,value
B1,SPOT peptide array binding signal intensity,[1],≤ 0
same,SPOT peptide array binding signal intensity,[2],≤ 0
same,SPOT peptide array binding signal intensity,[3],26
same,SPOT peptide array binding signal intensity,[4],126
same,SPOT peptide array binding signal intensity,[5],63.5
same,SPOT peptide array binding signal intensity,[6],≤ 0
same,SPOT peptide array binding signal intensity,[7],≤ 0
same,SPOT peptide array binding signal intensity,[8],7
same,SPOT peptide array binding signal intensity,[9],16
same,SPOT peptide array binding signal intensity,[10],1.25
same,SPOT peptide array binding signal intensity,[11],≤ 0
same,SPOT peptide array binding signal intensity,[12],232
same,SPOT peptide array binding signal intensity,[13],≤ 0
same,SPOT peptide array binding signal intensity,[14],≤ 0
same,SPOT peptide array binding signal intensity,[15],≤ 0
same,SPOT peptide array binding signal intensity,[16],≤ 0
same,SPOT peptide array binding signal intensity,[17],128
same,SPOT peptide array binding signal intensity,[18],7
same,SPOT peptide array binding signal intensity,[19],≤ 0
same,SPOT peptide array binding signal intensity,[20],≤ 0
same,SPOT peptide array binding signal intensity,[21],5
same,SPOT peptide array binding signal intensity,[22],3240
same,SPOT peptide array binding signal intensity,[23],1620
same,SPOT peptide array binding signal intensity,[24],7.5
same,SPOT peptide array binding signal intensity,[25],60
same,SPOT peptide array binding signal intensity,[26],≤ 0
same,SPOT peptide array binding signal intensity,[27],4
same,SPOT peptide array binding signal intensity,[28],0.5
same,SPOT peptide array binding signal intensity,[29],≤ 0
same,SPOT peptide array binding signal intensity,[30],48
same,SPOT peptide array binding signal intensity,[31],45
same,SPOT peptide array binding signal intensity,[32],0.667
same,SPOT peptide array binding signal intensity,[33],1
same,SPOT peptide array binding signal intensity,[34],10.5
same,SPOT peptide array binding signal intensity,[35],49
same,SPOT peptide array binding signal intensity,[36],30
same,SPOT peptide array binding signal intensity,[37],≤ 0
same,SPOT peptide array binding signal intensity,[38],≤ 0
same,SPOT peptide array binding signal intensity,[39],≤ 0
same,SPOT peptide array binding signal intensity,[40],274
same,SPOT peptide array binding signal intensity,[41],22
same,SPOT peptide array binding signal intensity,[42],≤ 0
same,SPOT peptide array binding signal intensity,[43],≤ 0
same,SPOT peptide array binding signal intensity,[44],1
same,SPOT peptide array binding signal intensity,[45],21.5
same,SPOT peptide array binding signal intensity,[46],≤ 0
same,SPOT peptide array binding signal intensity,[47],≤ 0
same,SPOT peptide array binding signal intensity,[48],≤ 0
same,SPOT peptide array binding signal intensity,[49],≤ 0
same,SPOT peptide array binding signal intensity,[50],771
same,SPOT peptide array binding signal intensity,[51],343
same,SPOT peptide array binding signal intensity,[52],47.5
same,SPOT peptide array binding signal intensity,[53],80
same,SPOT peptide array binding signal intensity,[54],≤ 0
same,SPOT peptide array binding signal intensity,[55],18
same,SPOT peptide array binding signal intensity,[56],≤ 0
same,SPOT peptide array binding signal intensity,[57],11.5
same,SPOT peptide array binding signal intensity,[58],≤ 0
same,SPOT peptide array binding signal intensity,[59],≤ 0
same,SPOT peptide array binding signal intensity,[60],548
same,SPOT peptide array binding signal intensity,[61],7.25
same,SPOT peptide array binding signal intensity,[62],4
same,SPOT peptide array binding signal intensity,[63],1.25
same,SPOT peptide array binding signal intensity,[64],4
same,SPOT peptide array binding signal intensity,[65],0.5
same,SPOT peptide array binding signal intensity,[66],94
same,SPOT peptide array binding signal intensity,[67],1
same,SPOT peptide array binding signal intensity,[68],≤ 0
same,SPOT peptide array binding signal intensity,[69],468
same,SPOT peptide array binding signal intensity,[70],≤ 0
same,SPOT peptide array binding signal intensity,[71],≤ 0
same,SPOT peptide array binding signal intensity,[72],2
same,SPOT peptide array binding signal intensity,[73],≤ 0
same,SPOT peptide array binding signal intensity,[74],≤ 0
